Experimental data reported in the supplement of paper PMC7156485.
± gives the standard deviation of the averaged measurements.

system: HCC1569; test: cell number relative to DMSO (% of DMSO); higher = more cells (less growth inhibition / toxicity); details: concentration: 10 µM; 24 h
In short: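 For HCC1569 and TDF cells, compounds at 10 µM were applied for 24 h at 37 °C in triplicate in 384-well plates. Cells were fixed in 3.7% formaldehyde, stained for H1.0 and with DAPI, and imaged at ×10 over six fields per well. The endpoint, H1.0 nuclear intensity or cell number, is shown as percent of the plate control using the median of replicates. Positional effects were smoothed for HCC1569 only.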
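Note: TDF denotes transformed human dermal fibroblasts of mesenchymal origin.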

| Structure (SMILES) | cell number |
| --- | --- |
| CCCCC1=NC2(CCCC2)C(=O)N1Cc1ccc(-c2ccccc2-c2nn[nH]n2)cc1 | 101 |
| Nc1nc(=O)c2ncn(COCCO)c2[nH]1 [Acyclovir] | 98.8 |
| O=C(O)c1cc([N+](=O)[O-])ccc1NCCCc1ccccc1 [5-Nitro-2-(3-phenylpropylamino)benzoic acid] | 105 |
| CN1C2CCC1CC(NC(=O)c1nn(C)c3ccccc13)C2.O=C(O)C=CC(=O)O (configuration not stated) [LY-278,584 maleate] | 104 |
| COc1ccc(-c2coc3cc(O)cc(O)c3c2=O)cc1 [Biochanin A] | 106 |
| CNC1(C)C2CCC(C2)C1(C)C (configuration not stated) [Mecamylamine] | 101 |
| C=C1C(=CC=C2CCCC3(C)C2CCC3C(C)CCCC(C)C)CC(O)CC1O (configuration not stated) [Alfacalcidol] | 100 |
| CN(C)CCCN1c2ccccc2CCc2ccccc21.Cl [Imipramine.HCl] | 100 |
| Cc1cc(Nc2ncc3cc(-c4c(Cl)cccc4Cl)c(=O)n(C)c3n2)ccc1F | 36.3 |
| O=C1N(c2ccccc2)c2ccccc2C1(Cc1ccncc1)Cc1ccncc1 [Linopirdine] | 108 |
| Cl.Cl.Cl.Cl.NCCCNCCCCNCCCN [Spermine tetrahydrochloride] | 102 |
| CCCCCC=CC=C1C(=O)C=CC1CC=CCCCC(=O)O (configuration not stated) [15d-Prostaglandin J2] | 98.9 |
| S=C([S-])OC1CC2CC1C1CCCC21.[K+] (configuration not stated) | 102 |
| COc1cccc2c1C(=O)c1c(O)c3c(c(O)c1C2=O)CC(O)(C(=O)CO)CC3OC1CC(N)C(O)C(C)O1.Cl (configuration not stated) [Doxorubicin.HCl] | 59.6 ± 3.9 |
| CN(C(Cc1ccc(OS(=O)(=O)c2cccc3cnccc23)cc1)C(=O)N1CCN(c2ccccc2)CC1)S(=O)(=O)c1cccc2cnccc12 (configuration not stated) | 75.2 ± 17 |
| CCc1cc(Cl)c(OC)c(C(=O)NCC2CCCN2CC)c1O.Cl (stereo not drawn) [S-(-)-Eticlopride hydrochloride] | 102 |
| CCCCCC(O)C=CC1C2CC(CO2)C1CC=CCCCC(=O)O (configuration not stated) | 102 |
| CCCCCCCCCCCCCCCC(=O)OCC=C(C)C=CC=C(C)C=CC1=C(C)CCCC1(C)C [Retinyl palmitate] | 101 |
| CC(CS)C(=O)N1CCCC1C(=O)O (configuration not stated) [Captopril] | 98.4 ± 2.9 |

| Structure (SMILES) | cell number |
| --- | --- |
| CC1CCC(C(C)(C)O)CC2=C1CCC2C (single isomer, unassigned; (-)) [(-)-Guaiol] | 99.2 |
| O=C1Nc2cc(Br)ccc2C1=C1N=c2ccccc2=C1NO [GSK-3 Inhibitor IX] | 56.3 |
| CC(C)C(NC(=O)OCc1ccccc1)C(=O)NC(C=O)Cc1ccccc1 (configuration not stated) | 99.5 |
| O=C(O)CCCc1c[nH]c2ccccc12 [Indole-3-butyric acid] | 104 |
| COC(=O)c1ccc(O)c2[nH]c3c(C=O)c(O)cc(=O)c-3nc12 [Lomofungin] | 105 |
| CCS(=O)(=O)CCn1c([N+](=O)[O-])cnc1C [Tinidazole] | 107 |
| NC(=O)c1cccc(N)c1 [3-aminobenzamide] | 98.6 |
| CNC1C(O)C(NC)C2OC3(O)C(=O)CC(C)OC3OC2C1O.Cl.Cl (configuration not stated) [Spectinomycin.2HCl] | 98.8 |
| CN(C)CCOC(c1ccccc1)c1ccccc1.Cl [Diphenhydramine hydrochloride] | 100 |
| C(=Cc1ccccc1)CN1CCN(C(c2ccccc2)c2ccccc2)CC1 [Cinnarizine] | 74.9 |
| CC(C=CC1=C(C)CCCC1(C)C)=CC=CC(C)=CC(=O)O [Retinoic acid] | 104 |
| COc1ccc(-c2cc(=O)c3ccc(O)cc3o2)cc1 [Pratol] | 98.5 |
| CC(=O)O.O=C(O)c1ccc2c3c1cccc3c(=O)n1c3ccccc3nc21 | 99.7 |
| CC1COc2c(N3CCN(C)CC3)c(F)cc3c(=O)c(C(=O)O)cn1c23 (configuration not stated) [Ofloxacin] | 101.5 ± 0.68 |
| CC=CC(=O)N(CC)c1ccccc1C [Crotamiton] | 103 |
| O=C1Cc2c([nH]c3ccc(Br)cc23)-c2ccccc2N1 [Kenpaulone] | 73.4 |
| O=P(O)(O)C(O)(Cc1cccnc1)P(=O)(O)O [Risedronic acid] | 110 |
| COC(=O)C(Cc1ccc(OCCn2c(=O)sc3cc(C(=O)c4ccccc4)ccc32)cc1)C(=O)OC | 102 |
